Source: PMC5540273 (PLoS ONE, 2017)
“And” between values parts separate entries of the source, which are not always exact repeats. Equal values may be shown once. Read-outs that look alike come from different tables or passages of the source.

Tests used:
TLK2 = settings: concentration: 1 μM, replicates: in singlicate, n = 1
TNIK = settings: concentration: 1 μM, replicates: in singlicate, n = 1
TNK1 = settings: concentration: 1 μM, replicates: in singlicate, n = 1
TNK2 = settings: concentration: 1 μM, replicates: in singlicate, n = 1
TNNI3K = settings: concentration: 1 μM, replicates: in singlicate; n = 1
TRKA = test system: T1, TRKA; settings: concentration: 1 μM, replicates: in singlicate; n = 1
T1 construct: gene NTRK1

TRKB = settings: concentration: 1 μM, replicates: in singlicate, n = 1
TRKC = test system: T2, TRKC; settings: concentration: 1 μM, replicates: in singlicate, n = 1
T2 construct: gene NTRK3

TRPM6 = settings: concentration: 1 μM, replicates: in singlicate, n = 1
TSSK1B = settings: concentration: 1 μM, replicates: in singlicate; n = 1
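Note: KINOMEscan kinase panel screen.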

c1ccc(-c2n[nH]cc2-c2ccnc3ccccc23)nc1 [GW271431]
%Inh (TLK2): 0% | %Inh (TNIK): 32% | %Inh (TNK1): 10% | %Inh (TNK2): 19% | %Inh (TNNI3K): 12% | %Inh (TRKA): 35% | %Inh (TRKB): 0% | %Inh (TRKC): 0% | %Inh (TRPM6): 29% | %Inh (TSSK1B): 11%

Cl.Oc1cccc(Nc2ccnc3cc(-c4ccncc4)ccc23)c1 [GW494601]
%Inh (TLK2): 9% | %Inh (TNIK): 86% | %Inh (TNK1): 72% | %Inh (TNK2): 16% | %Inh (TNNI3K): 33% | %Inh (TRKA): 68% | %Inh (TRKB): 11% | %Inh (TRKC): 25% | %Inh (TRPM6): 0% | %Inh (TSSK1B): 0%

Cn1cc(-c2ccc3c(c2)CCN3C(=O)Cc2ccccc2Cl)c2c(N)ncnc21 [GSK2608885]
%Inh (TLK2): 0% | %Inh (TNIK): 69% | %Inh (TNK1): 100% | %Inh (TNK2): 74% | %Inh (TNNI3K): 64% | %Inh (TRKA): 42% | %Inh (TRKB): 0% | %Inh (TRKC): 0% | %Inh (TRPM6): 33% | %Inh (TSSK1B): 17%

COc1ccc(Nc2ncc(C#N)c(Nc3ccccc3C(N)=O)n2)cc1N1CCN(C)CC1.Cl [GSK1558669]
%Inh (TLK2): 99.6% | %Inh (TNIK): 99.3% | %Inh (TNK1): 100% | %Inh (TNK2): 94.8% | %Inh (TNNI3K): 82% | %Inh (TRKA): 100% | %Inh (TRKB): 94.8% | %Inh (TRKC): 94.6% | %Inh (TRPM6): 46% | %Inh (TSSK1B): 89%

CN(C1=C(c2ccccc2)C(=O)NC1=O)c1ccccc1 [SB-334860]
%Inh (TLK2): 6% | %Inh (TNIK): 4% | %Inh (TNK1): 7% | %Inh (TNK2): 18% | %Inh (TNNI3K): 20% | %Inh (TRKA): 18% | %Inh (TRKB): 0% | %Inh (TRKC): 0% | %Inh (TRPM6): 31% | %Inh (TSSK1B): 11%

Cc1c2ccc(N(C)c3ccnc(Nc4cccc(S(N)(=O)=O)c4)n3)cc2nn1Cc1ccccc1.Cl.Cl [GW787226]
%Inh (TLK2): 12% | %Inh (TNIK): 88% | %Inh (TNK1): 62% | %Inh (TNK2): 0% | %Inh (TNNI3K): 3% | %Inh (TRKA): 0% | %Inh (TRKB): 0% | %Inh (TRKC): 0% | %Inh (TRPM6): 41% | %Inh (TSSK1B): 1%

Cc1nnc(-c2ccc3occ(-c4ccc(C(C)O)cc4)c3c2)o1 (centres unmarked)
%Inh (TLK2): 0% | %Inh (TNIK): 0% | %Inh (TNK1): 0% | %Inh (TNK2): 0% | %Inh (TNNI3K): 27% | %Inh (TRKA): 0% | %Inh (TRKB): 0% | %Inh (TRKC): 37% | %Inh (TRPM6): 0% | %Inh (TSSK1B): 0%

Cc1cn2c(=O)cc(N3CCOCC3)nc2n1Cc1cccc(Cl)c1Cl [GSK2334006]
%Inh (TLK2): 0% | %Inh (TNIK): 0% | %Inh (TNK1): 0% | %Inh (TNK2): 12% | %Inh (TNNI3K): 0% | %Inh (TRKA): 17% | %Inh (TRKB): 0% | %Inh (TRKC): 0% | %Inh (TRPM6): 0% | %Inh (TSSK1B): 29%

O=C(NOCC1CC1)c1ccc(F)c(F)c1Nc1ccc(I)cc1Cl
%Inh (TLK2): 0% | %Inh (TNIK): 2% | %Inh (TNK1): 26% | %Inh (TNK2): 0% | %Inh (TNNI3K): 0% | %Inh (TRKA): 0% | %Inh (TRKB): 0% | %Inh (TRKC): 0% | %Inh (TRPM6): 0% | %Inh (TSSK1B): 0%

Cl.Cl.Cl.Fc1ccc(-c2ncn(C3CCNCC3)c2-c2ccnc(Nc3ccccc3)n2)cc1 [SB-238039]
%Inh (TLK2; 1 µM): 13% and 0% | %Inh (TNIK; 1 µM): 86% and 84% | %Inh (TNK1; 1 µM): 58% and 12% | %Inh (TNK2; 1 µM): 0% and 10% | %Inh (TNNI3K): 0% | %Inh (TRKA): 0% | %Inh (TRKB; 1 µM): 18% and 16% | %Inh (TRKC; 1 µM): 67% and 0% | %Inh (TRPM6; 1 µM): 6% and 0% | %Inh (TSSK1B): 0%

Cc1cccc(-c2nc(-c3ccc(S(C)(=O)=O)cc3)sc2-c2ccncc2)c1
%Inh (TLK2): 13% | %Inh (TNIK): 36% | %Inh (TNK1): 0% | %Inh (TNK2): 0% | %Inh (TNNI3K): 0% | %Inh (TRKA): 6% | %Inh (TRKB): 0% | %Inh (TRKC): 0% | %Inh (TRPM6): 9% | %Inh (TSSK1B): 0%

Nc1nc(-c2ccc3c(N)n[nH]c3c2)cc(N2CCCC2)n1 [GSK2227430]
%Inh (TLK2): 0% | %Inh (TNIK): 0% | %Inh (TNK1): 0% | %Inh (TNK2): 0% | %Inh (TNNI3K): 0% | %Inh (TRKA): 0% | %Inh (TRKB): 0% | %Inh (TRKC): 0% | %Inh (TRPM6): 0% | %Inh (TSSK1B): 0%

COCCNC(=O)c1ccc(-c2cc(C(=O)NC3CC3)cc(F)c2C)cc1 [GW868318]
%Inh (TLK2): 0% | %Inh (TNIK): 0% | %Inh (TNK1): 40% | %Inh (TNK2): 16% | %Inh (TNNI3K): 11% | %Inh (TRKA): 27% | %Inh (TRKB): 43% | %Inh (TRKC): 30% | %Inh (TRPM6): 20% | %Inh (TSSK1B): 0%

O=c1cc(N2CCOCC2)nc2n(Cc3cccc(C(F)(F)F)c3)ccn12 [GSK2297543]
%Inh (TLK2): 3% | %Inh (TNIK): 0% | %Inh (TNK1): 0% | %Inh (TNK2): 11% | %Inh (TNNI3K): 6% | %Inh (TRKA): 20% | %Inh (TRKB): 0% | %Inh (TRKC): 0% | %Inh (TRPM6): 0% | %Inh (TSSK1B): 16%

O=C1NC(=O)C(N2CCc3ccccc32)=C1c1cccc(Cl)c1 [SB-408010]
%Inh (TLK2): 0% | %Inh (TNIK): 0% | %Inh (TNK1): 0% | %Inh (TNK2): 0% | %Inh (TNNI3K): 0% | %Inh (TRKA): 12% | %Inh (TRKB): 0% | %Inh (TRKC): 0% | %Inh (TRPM6): 21% | %Inh (TSSK1B): 22%

Cc1ccc(C(=O)NCC(N)=O)cc1-n1c(C)cc(OCc2ccc(F)cc2F)c(Br)c1=O
%Inh (TLK2): 0% | %Inh (TNIK): 0% | %Inh (TNK1): 0% | %Inh (TNK2): 15% | %Inh (TNNI3K): 14% | %Inh (TRKA): 0% | %Inh (TRKB): 0% | %Inh (TRKC): 0% | %Inh (TRPM6): 0% | %Inh (TSSK1B): 26%

Cc1c(Cn2c(C)nn3c(=O)cc(N4CCOC(C)C4)nc23)cccc1C(F)(F)F (centres unmarked) [GSK2344444]
%Inh (TLK2): 0% | %Inh (TNIK): 0% | %Inh (TNK1): 9% | %Inh (TNK2): 7% | %Inh (TNNI3K): 0% | %Inh (TRKA): 0% | %Inh (TRKB): 0% | %Inh (TRKC): 0% | %Inh (TRPM6): 6% | %Inh (TSSK1B): 17%
